Shown are actives, neighbours in structure and some others; about 3% of the full set was active somewhere.
SENP7 block = inhibitors of human SENP7 protease; Q9BQF6; recombinant SENP7, Z-RLRGG-aminoluciferin luminescence, 40 min; inhibition, % at 5 µM; hit rate 1.5% among 330,000;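 active means inhibition above about 50% at the single test dose, limit read from the data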;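 further: plate controls were DMSO with enzyme for no effect and no enzyme buffer wells for full effect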
Target sequence (Q9BQF6 706-1050 limits assumed): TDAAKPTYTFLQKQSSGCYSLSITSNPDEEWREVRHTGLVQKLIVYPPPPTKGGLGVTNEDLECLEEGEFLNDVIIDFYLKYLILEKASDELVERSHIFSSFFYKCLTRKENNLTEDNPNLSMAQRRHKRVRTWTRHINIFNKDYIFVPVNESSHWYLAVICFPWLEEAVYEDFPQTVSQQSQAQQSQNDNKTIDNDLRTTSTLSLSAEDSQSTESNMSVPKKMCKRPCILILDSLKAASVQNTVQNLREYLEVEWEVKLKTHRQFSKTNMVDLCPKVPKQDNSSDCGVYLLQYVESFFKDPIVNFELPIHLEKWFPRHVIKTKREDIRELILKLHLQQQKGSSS
SENP6 inh = inhibitors of human SENP6 protease; Recombinant SENP6 catalytic domain, aminoluciferin luminescence; inhibition, % at 10 µM; hit rate 1.8% among 330,000;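 active means inhibition above about 50% at the single tested dose, limit read from the data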;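 further: plate controls were DMSO wells with enzyme for no effect and DMSO wells lacking enzyme for full effect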
SENP8 block-1 = blocks human SENP8 cleavage of Nedd8 substrate; inhibition, % at 20 µM; Q96LD8; recombinant SENP8, Nedd8 substrate fluorescence; AID 602440; hit rate 0.64% among 360,000; in the data active means inhibition mostly above about 40%, no sharp cut-off; inactive means mostly below about 27%
SENP8 block-2 = inhibitors of human SENP8 protease. AID 2540. Q96LD8. inhibition, % at 10 µM. purified SENP8, Z-RLRGG-aminoluciferin cleavage, luminescence. hit rate 1.2% among 330,000; in the data active means inhibition above about 50%
C8 TRAIL sens = caspase-8 TRAIL sensitization | NB7+C8 cells + TRAIL, ATPlite viability luminescence | inhibition (viability loss, TRAIL sensitization), % at 10 µM | hit rate 1% among 360,000 | AID 624354;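 active means compounds causing at least 50% loss of cell viability in the single-dose screen, relative to plate controls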
PPC-1+TRAIL kill = PPC-1 cancer cell killing with TRAIL present. PPC-1 cells + TRAIL, ATPLite viability luminescence. cell killing (% activity), % at 4 µM or 5 µM. hit rate 0.41% among 220,000;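 active means cell killing above 50% in the first pass at 4 µM, then a duplicate retest at 5 µM averaging 50% or more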;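 further: plate controls were cells with TRAIL plus DMSO for no effect and medium-only wells lacking cells for full effect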
SENP8 conf = confirmation of human SENP8 protease inhibitors; AID 488912; shares compounds with SENP7 block; inhibition, % at 12.5 µM; hit rate 40% among 6,200; Recombinant SENP8, Z-RLRGG-aminoluciferin luminescence, 60 min;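 active means mean inhibition across replicates above about 50%, limit read from the data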
SENP6 conf = human SENP6 inhibition, confirmed. shares compounds with SENP7 block. recombinant SENP6, Z-RLRGG-aminoluciferin luminescence. inhibition, % at 12.5 µM. hit rate 58% among 6,200. AID 488915
SENP7 confirm = human SENP7 inhibition, confirmed; shares compounds with SENP7 block; recombinant SENP7, Z-RLRGG-aminoluciferin luminescence, 40 min; inhibition, % at 12.5 µM; hit rate 69% among 6,200
Casp3 select = inhibits human caspase-3 in SENP selectivity test; shares compounds with SENP7 block; purified caspase-3, Z-DEVD-aminoluciferin luminescence, 60 min; inhibition, % at 12.5 µM; hit rate 60% among 6,200; AID 488918;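 active means mean inhibition above about 50%, limit read from the data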;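 further: plate controls were enzyme with DMSO for no effect and wells without caspase-3 for full effect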
Target sequence (P42574 28-227 limits assumed): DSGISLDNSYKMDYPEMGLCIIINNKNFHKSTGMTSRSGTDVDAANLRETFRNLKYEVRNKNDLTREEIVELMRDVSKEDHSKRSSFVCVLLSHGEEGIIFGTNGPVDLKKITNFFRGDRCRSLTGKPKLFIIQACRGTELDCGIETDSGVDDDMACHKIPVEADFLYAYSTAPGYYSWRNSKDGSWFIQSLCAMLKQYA
SENP luc ctr = interferes with luciferase luminescence in SENP counter-screen | inhibition, % at 12.5 µM | hit rate 39% among 6,200 | shares compounds with SENP7 block | Pre-incubated SENP8/Z-RLRGG-aminoluciferin, luciferase luminescence interference | AID 488919;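 active means mean inhibition above about 50% when retested at one dose, limit read from the data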;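 further: plate controls were DMSO wells with completed reaction for no effect and substrate without enzyme for full effect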
* hit, by the source's call; ! = not active in a repeat.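 How the source made its calls, unless noted: active means mean inhibition above about 50% in the one-dose retest (limit read from the data); inactive means the rest.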

`O=C(O)c1cccc(Nc2ncnc3ccccc23)c1` gave SENP7 block -3, SENP6 inh 68*, SENP8 block-1 -6, SENP8 block-2 59*, C8 TRAIL sens 3, PPC-1+TRAIL kill -8, SENP8 conf 70*, SENP6 conf 64*, SENP7 confirm 85*, Casp3 select 36 and SENP luc ctr 68*.
`C/C(=N\NC(=O)c1cc2ccccc2cc1O)c1cccs1` gave SENP7 block 89*, SENP6 inh 93*, SENP8 block-1 -45, SENP8 block-2 86*, C8 TRAIL sens 53*, SENP8 conf 12, SENP6 conf 94*, SENP7 confirm 101*, Casp3 select 96* and SENP luc ctr 34.
For CN(C(=S)Nc1ccccc1)c1ccccc1 the results were SENP7 block 0, SENP6 inh -10, SENP8 block-1 24, SENP8 block-2 -4, C8 TRAIL sens -3 and PPC-1+TRAIL kill 18.
`CCC(=O)c1cc(F)c(N2CCN(S(=O)(=O)c3ccccc3)CC2)cc1C` gave SENP7 block 52*, SENP6 inh -1, SENP8 block-1 6, SENP8 block-2 -8, C8 TRAIL sens 0, PPC-1+TRAIL kill -12, SENP8 conf 8, SENP6 conf 12, SENP7 confirm 10, Casp3 select 4 and SENP luc ctr 0.
`C(=C\n1nnc2ccccc21)/c1ccccn1` gave SENP7 block 79*, SENP6 inh 76*, SENP8 block-1 14, SENP8 block-2 74*, C8 TRAIL sens -3, SENP8 conf 81*, SENP6 conf 80*, SENP7 confirm 96*, Casp3 select 89* and SENP luc ctr 74*.
COc1ccc(-c2cc(-c3cc(F)ccc3O)[nH]n2)cc1OC was read as SENP7 block 83*, SENP6 inh 72*, SENP8 block-1 -7, SENP8 block-2 69*, C8 TRAIL sens 15, PPC-1+TRAIL kill 8, SENP8 conf 86*, SENP6 conf 84*, SENP7 confirm 95*, Casp3 select 36 and SENP luc ctr 83*.
For NC(=S)Nc1cccc(Cl)c1 the results were SENP7 block 0, SENP6 inh -9, SENP8 block-1 8, SENP8 block-2 -1, C8 TRAIL sens 16 and PPC-1+TRAIL kill 6.
Screening CN(C)C(=S)Nc1ccc2c(c1)OCO2 returned SENP7 block 7, SENP6 inh 12, SENP8 block-1 11, SENP8 block-2 8, C8 TRAIL sens 15 and PPC-1+TRAIL kill 3.
For O=C(CCCc1cccs1)Nc1nccs1 the results were SENP7 block 5, SENP6 inh -14, SENP8 block-1 10, SENP8 block-2 -2, C8 TRAIL sens 5 and PPC-1+TRAIL kill 9.
`O=C1c2ccccc2C(=O)N1CCOc1ccccc1Cl` gave SENP7 block 59*, SENP6 inh 51*, SENP8 block-1 9, SENP8 block-2 37, C8 TRAIL sens -32, SENP8 conf 32, SENP6 conf 48, SENP7 confirm 78*, Casp3 select 47 and SENP luc ctr 56*.
`CCN(CC(=O)Nc1c(F)cccc1F)C(=O)c1cccc(-n2cnnn2)c1` gave SENP7 block 10, SENP6 inh 5, SENP8 block-1 8, SENP8 block-2 -4 and C8 TRAIL sens 2.
Screening O=C1/C(=C\c2ccc(O)cc2)SC(=S)N1Cc1ccccc1 returned SENP7 block 8, SENP6 inh 72*, SENP8 block-1 2, SENP8 block-2 78*, C8 TRAIL sens -2, SENP8 conf 60*, SENP6 conf 82*, SENP7 confirm 84*, Casp3 select 20 and SENP luc ctr 36.
CC(=O)c1ccc(NC(=O)C(C)O/N=C(\N)c2ccccc2)cc1 (centres undefined) was read as SENP7 block 1, SENP6 inh -2, SENP8 block-1 17, SENP8 block-2 5 and C8 TRAIL sens -13.
Cc1ncc(CO)c(/C=N/N=C/c2ccccc2O)c1O was read as SENP7 block 25, SENP6 inh 60*, SENP8 block-1 -35, SENP8 block-2 32, C8 TRAIL sens 7, PPC-1+TRAIL kill 14, SENP8 conf 7, SENP6 conf 7, SENP7 confirm 9, Casp3 select 9 and SENP luc ctr 5.
For CN(C)c1ccc(-c2nnc(-c3ccccc3F)o2)cc1 the results were SENP7 block 85*, SENP6 inh 87*, SENP8 block-1 -393, SENP8 block-2 77*, C8 TRAIL sens 33, SENP8 conf 34, SENP6 conf 67*, SENP7 confirm 74*, Casp3 select 79* and SENP luc ctr 32.
Screening CC1CCC/C(=C\Nc2ccc(O)cc2)C1=O (centres undefined) returned SENP7 block 15, SENP6 inh 14, SENP8 block-1 8, SENP8 block-2 -11, C8 TRAIL sens -16 and PPC-1+TRAIL kill 11.
Screening O=c1c2sc(-c3ccccc3)cc2nc2n1CCC2 returned SENP7 block 91*, SENP6 inh 93*, SENP8 block-1 10, SENP8 block-2 81*, C8 TRAIL sens 54*, PPC-1+TRAIL kill 12, SENP8 conf 89*, SENP6 conf 89*, SENP7 confirm 99*, Casp3 select 95* and SENP luc ctr 90*.
`C=CCNC(=O)c1cc(Cl)ccn1` gave SENP7 block 89*, SENP6 inh 5, SENP8 block-1 9, SENP8 block-2 3, C8 TRAIL sens 0, PPC-1+TRAIL kill 2, SENP8 conf -7, SENP6 conf 0, SENP7 confirm -7, Casp3 select -4 and SENP luc ctr -5.
Screening C(=C\c1ccc2ccccc2n1)/c1ccccc1 returned SENP7 block 98*, SENP6 inh 98*, SENP8 block-1 -410, SENP8 block-2 98*, C8 TRAIL sens 73*, PPC-1+TRAIL kill 44, SENP8 conf 99*, SENP6 conf 101*, SENP7 confirm 104*, Casp3 select 99* and SENP luc ctr 97*.
Screening Cc1ccc(-c2cnc(-c3ccncc3)o2)cc1 returned SENP7 block 10, SENP6 inh 20, SENP8 block-1 -266, SENP8 block-2 2, C8 TRAIL sens 17 and PPC-1+TRAIL kill 9.
